# Source: PubChem BioAssay (NCATS)
# Where “and” joins values, the source holds several entries; their conditions need not be identical. Identical values can stand only once. Unmarked numbers belong to inactive results. Results filed as inconclusive are left out. Some structures have more than one record in an assay (separate samples or runs), and their calls can disagree. Calls of active or inactive are those of the source. Unless noted, calls come from the whole dose curve; as a rule, active = well fitted curve in the direction sought with a large enough effect; inconclusive = small, poorly fitted or top-dose-only effect, or another doubt; inactive = no such curve, though single readings can be large; an effect the other way counts as inactive or inconclusive.
# Tests used:
# [1] = system: SKOV3; test: Primary qHTS to identify gynecologic anti-cancer compounds using libraries of approved drugs and bioactive compounds (AID 1345084); conditions: Gynecologic cancer cell panel viability, ATPlite luminescence, 48 h; series mostly up to 57.5 µM; note: nearly all actives have a fitted effect of over 55% in size; note: potency is the fitted concentration of half-maximal effect
# Outline: (§1)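 Cells, 1,000 per well, were allowed to settle for 16 h at 37 C before compound addition. Five concentrations were tested for 48 h, and viability was read by ATPlite luminescence after 15 min at room temperature.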
# [2] = system: Tov-21-G; test: as above; conditions: Gynecologic cancer cell panel viability, ATPlite luminescence, 48 h; series mostly up to 57.5 µM
# Outline: as §1
# [3] = system: Tov112D; test: as above; conditions: Gynecologic cancer cell panel viability, ATPlite luminescence, 48 h; series mostly up to 57.5 µM
# Outline: as §1
# [4] = Drug repurposing screens with cells derived from glioblastoma tumor samples (AID 1345199); conditions: GBM patient neurospheres viability, ATP luminescence, 48 h; note: nearly all actives have a fitted effect of over 40% in size; note: potency is the fitted concentration of half-maximal effect; for activity, negative = cell killing: % is set by controls: 0 for no effect and ±100 for the full control effect
# Outline: (§2)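 Primary testing used CD133+ neurospheres from four GBM patients, seven concentrations, 48 h exposure and ATP-based viability; confirmation added three slower-growing patient lines.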
# [5] = system: astro; test: as above; conditions: viability, ATP luminescence, 48 h; series mostly up to 45.9 µM
# Outline: as §2
# [6] = target: Nuclear receptor subfamily 1 group I member 2 (Rattus norvegicus) (UniProt Q9R1A7); test: qHTS assay for small molecule activators of the rat pregnane X receptor (rPXR) signaling pathway (AID 651751; call rule not given here; note: 0% is about no effect); conditions: rPXR reporter cells, luciferase (One-Glo), 24 h
# Nuclear receptor subfamily 1 group I member 2 (Rattus norvegicus), sequence (Q9R1A7 whole entry, looked up): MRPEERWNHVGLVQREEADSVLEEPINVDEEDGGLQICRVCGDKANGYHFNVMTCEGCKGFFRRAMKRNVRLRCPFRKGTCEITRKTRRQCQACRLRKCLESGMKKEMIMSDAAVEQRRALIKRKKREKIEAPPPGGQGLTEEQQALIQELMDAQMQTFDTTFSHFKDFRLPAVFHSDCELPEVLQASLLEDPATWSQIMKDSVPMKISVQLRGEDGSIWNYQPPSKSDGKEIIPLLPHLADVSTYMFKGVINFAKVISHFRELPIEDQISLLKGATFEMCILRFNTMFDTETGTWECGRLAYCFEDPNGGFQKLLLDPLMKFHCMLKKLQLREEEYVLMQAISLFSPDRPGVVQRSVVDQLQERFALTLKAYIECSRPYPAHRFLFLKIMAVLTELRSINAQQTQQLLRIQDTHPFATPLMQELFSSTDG
# [7] = qHTS assay for small molecule activators of the human pregnane X receptor (PXR) signaling pathway (AID 720659; call rule not given here; note: 0% is about no effect); conditions: DPX-2 HepG2 CYP3A4-luciferase, 24 h; series mostly up to 92.3 µM
# [8] = qHTS assay to identify inhibitors of the type 1 interferon - major histocompatibility complex class I in skeletal muscle: Counter screen cell viability and HiBit confirmation (AID 1347412); conditions: iHSKM muscle cells + IFN-b, HiBiT or CellTiter-Glo, 24 h; note: potency is the fitted concentration of half-maximal effect; nearly all actives have a fitted effect of over 60% in size
# Outline: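 Human myoblast knock-in line, 4.0 ng/ml IFN-beta stimulation, 24 h compound treatment. Endpoints: HiBiT lytic luminescence (HLA-B level) and CellTiter Glo (ATP). Dosing 12 concentrations, 3-fold steps, 46 uM highest final.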
# [9] = at 45.9 µM (top of the series), tumour line B
# [10] = at 45.9 µM (top of the series), tumour line D
# [11] = at 46.1 µM (top of the series), tumour line C
smiles,measurement,setting,value
CN(C)CCCSc1ccccc1NC(=O)/C=C/c1ccccc1,outcome,[1],inactive
same,Potency,[2],inactive
same,outcome,[3],inactive
same,"activity, negative = cell killing",[4]; [9],-25.4%
same,Potency,[4]; tumour line A,10 µM (active)
same,Potency,[5],inactive
Cc1ncc(COP(=O)(O)O)c(CN)c1O,"activity, negative = cell killing",[4]; [9],-10.4%
same,"activity, negative = cell killing",[4]; [10],-17.3%
same,"activity, negative = cell killing",[4]; [11],-23.4%
CCCCCCCCCC(=O)NO,"activity, negative = cell killing",[4]; [9],-14.3%
same,"activity, negative = cell killing",[4]; [11],-21.2% and 7.01%
Cc1cccc(C)c1NC(=O)C1CCCCN1C (stereo not given),"activity, negative = cell killing",[4]; [9],-7.34%
same,"activity, negative = cell killing",[4]; [11],2.03%
C#C[C@]1(O)CC[C@@H]2[C@H]3CCC4=CC(=O)CC[C@H]4[C@H]3C(=C)C[C@@]21CC,"activity, negative = cell killing",[4]; [9],2.86%
same,"activity, negative = cell killing",[4]; [10],-28.7%
same,Potency,[4]; tumour line A,22.4 µM (active)
Nc1nc(NC2CC2)c2ncn([C@@H]3C=C[C@@H](CO)C3)c2n1,"activity, negative = cell killing",[4]; [11],-22.1%
same,Potency,[4]; tumour line A,35.5 µM (active)
Cc1cc(C)c(NC(=O)C[C@H](CC(=O)O)c2cccc3ccccc23)c(C(=O)N2CCC3(CCCC3)CC2)c1,"activity, negative = cell killing",[4]; [9],-14%
same,"activity, negative = cell killing",[4]; [10],2.34%
same,"activity, negative = cell killing",[4]; [11],-29.7%
C=C1CC[C@H](O)CC1=C/C=C1\CCC[C@]2(C)[C@@H]([C@H](C)/C=C/[C@H](C)C(C)C)CC[C@@H]12,outcome,[1],inactive
same,Potency,[2],inactive
same,outcome,[3],inactive
same,"activity, negative = cell killing",[4]; [11],6.83%
same,Potency,[4]; tumour line A,10 µM (active)
C[C@@H]1C[C@H]2[C@@H]3CCC4=CC(=O)C=C[C@]4(C)[C@@]3(F)[C@@H](O)C[C@]2(C)[C@@]1(O)C(=O)COC(=O)c1cccc(S(=O)(=O)O)c1,"activity, negative = cell killing",[4]; [9],-14.3%
same,"activity, negative = cell killing",[4]; [10],-16.1%
same,"activity, negative = cell killing","[4]; at 46 µM (top of the series), tumour line A",-5.39%
O=C(OCc1ccccc1)c1ccc(O)cc1,outcome,[1],inactive
same,Potency,[2],inactive
same,outcome,[3],inactive
same,"activity, negative = cell killing",[4]; [9],-16.7%
same,"activity, negative = cell killing",[4]; [10],-12.6%
same,"activity, negative = cell killing",[4]; [11],10.4%
same,Potency,[5],inactive
same,max response,[6],2.15%
same,outcome,[7],inactive
Cc1c(Cl)cccc1Nc1ncccc1C(=O)O,"activity, negative = cell killing",[4]; [9],-16.8%
same,"activity, negative = cell killing",[4]; [10],-17%
COc1ccc2c(c1)N(C[C@H](C)CN(C)C)c1ccccc1S2,"activity, negative = cell killing","[4]; at 20 µM (top of the series), tumour line C",13%
same,Potency,[4]; tumour line A,4.47 µM (active)
same,Potency,[4]; tumour line D,12.6 µM (active)
CC1CC(OC(=O)C(O)c2ccccc2)CC(C)(C)C1 (stereo not given),outcome,[1],inactive
same,Potency,[2],inactive
same,outcome,[3],inactive
same,"activity, negative = cell killing",[4]; [9],-16.2%
same,"activity, negative = cell killing",[4]; [10],6.83%
same,"activity, negative = cell killing",[4]; [11],-12.1%
same,Potency,[5],inactive
C[C@H]1O[C@@H](O[C@H]2[C@@H](O)C[C@H](O[C@H]3[C@@H](O)C[C@H](O[C@H]4CC[C@@]5(C)[C@H](CC[C@@H]6[C@@H]5C[C@@H](O)[C@]5(C)[C@@H](C7=CC(=O)OC7)CC[C@]65O)C4)O[C@@H]3C)O[C@@H]2C)C[C@H](O)[C@@H]1O,Potency,[2],0.1 µM (active)
same,Potency,[5],0.316 µM (active)
same,Potency,[8],0.0394 µM (active)
same,max response,[6],-0.0646% and -4.92%
same,outcome,[7],inactive
COc1cc(C)c(/C=C/C(C)=C/C=C/C(C)=C/C(=O)O)c(C)c1C,"activity, negative = cell killing",[4]; [9],-16.3%
same,"activity, negative = cell killing",[4]; [10],8.72%
same,"activity, negative = cell killing",[4]; [11],-9.52%
CC(=O)Oc1cccc2c1C(=O)c1c(OC(C)=O)cc(C(=O)O)cc1C2=O,outcome,[3],inactive
same,"activity, negative = cell killing",[4]; [9],-17.6%
same,"activity, negative = cell killing",[4]; [10],-16.7%
same,Potency,[5],inactive
Oc1ccc(/C=C/c2cc(O)cc(O)c2)cc1,Potency,[2],22.4 µM (active)
same,Potency,[5],4.47 µM (active)
same,max response,[6],-2.85% and -10.8%
CCOC(=O)C1=C(COCCN)NC(C)=C(C(=O)OC)C1c1ccccc1Cl (stereo not given),"activity, negative = cell killing",[4]; [9],-28.9%
same,Potency,[4]; tumour line A,11.2 µM (active)
O=C(Nc1ccc(O)cc1)c1ccccc1O,"activity, negative = cell killing",[4]; [11],-27.7%
CC1CCC(NC(=O)N(CCCl)N=O)CC1 (stereo not given),"activity, negative = cell killing",[4]; [9],-5.97%
same,"activity, negative = cell killing",[4]; [10],0.785%
same,"activity, negative = cell killing",[4]; [11],-19.7%
C/C(=C\C(=O)OCCCCCCCCC(=O)O)C[C@@H]1OC[C@H](C[C@@H]2O[C@H]2[C@@H](C)[C@H](C)O)[C@@H](O)[C@H]1O,Potency,[2],inactive
same,outcome,[3],inactive
same,"activity, negative = cell killing",[4]; [9],-19.6%
same,"activity, negative = cell killing",[4]; [10],-9.28%
same,"activity, negative = cell killing",[4]; [11],-21.4%
same,Potency,[5],inactive
CC(C)(C)c1ccc(CN2CCN(C(c3ccccc3)c3ccc(Cl)cc3)CC2)cc1 (stereo not given),outcome,[1],inactive
same,Potency,[2],inactive
same,outcome,[3],inactive
same,Potency,[5],35.5 µM (active)
CCCCCCCCCCCC(=O)N(CCO)CCO,"activity, negative = cell killing",[4]; [9],-26.4%
CC(C)CN(C[C@@H](OP(=O)(O)O)[C@H](Cc1ccccc1)NC(=O)O[C@H]1CCOC1)S(=O)(=O)c1ccc(N)cc1,"activity, negative = cell killing",[4]; [9],-7.11%
same,"activity, negative = cell killing",[4]; [10],-11.4%
same,"activity, negative = cell killing",[4]; [11],-18.7%
